IL1B secr inh: inhibitors of inflammasome signaling (IL-1 beta secretion) | activity change, % at 57.5 µM | hit rate 4.7% among 360,000 | THP-1 LPS/ATP IL-1B secretion, AlphaLISA, 16 h; stronger effect = lower value | AID 743279; in the data active = activity change below about -50%; inconclusive = mostly about -30% to -49%
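THP-1 cells pretreated 1 hr with compounds (up to 57.5 uM final), then stimulated with LPS (250 ng/mL final) plus ATP (1.25 mM final); secreted IL-1B measured by AlphaLISA after 16 hr, decreased signal indicating inhibition.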
LDHA inh: blocks human lactate dehydrogenase A. hit rate 0.15% among 480,000. purified LDHA, NADH/diaphorase-resazurin fluorescence; stronger effect = lower value. P00338. activity change, % (values are at about 110 or 230 µM); in the data active = activity change below about -30%; inconclusive = mostly about -25% to -30%;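 also: plate controls were DMSO wells for no effect and wells without enzyme for full effect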
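LDH5 2 nM; NADH 0.06 mM, pyruvate 0.2 mM; 200 mM Tris pH 7.4, EDTA, Tween-20; 5 min RT. Detection: diaphorase 0.133 mg/mL + resazurin 37 µM, fluorescence ex540/em590 at 0 and 20 min; normalized to enzyme-free and DMSO wells.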
RORg inh: ROR gamma (mouse) transcription inhibition; P51450; Drosophila S2 Gal4-RORgamma UAS-luciferase reporter, 20 h; Potency, µM (top dose mostly 53.6 µM), inactives show at the highest dose activity change, negative = inhibition, most hits filed as inhibitors; hit rate 5.4% among 310,000; AID 2551; also: potency is read from the fitted curve at half-maximal effect; nearly all actives have a fitted effect of over 60% in size
Target sequence (P51450 whole entry, looked up, the tested form may be a part): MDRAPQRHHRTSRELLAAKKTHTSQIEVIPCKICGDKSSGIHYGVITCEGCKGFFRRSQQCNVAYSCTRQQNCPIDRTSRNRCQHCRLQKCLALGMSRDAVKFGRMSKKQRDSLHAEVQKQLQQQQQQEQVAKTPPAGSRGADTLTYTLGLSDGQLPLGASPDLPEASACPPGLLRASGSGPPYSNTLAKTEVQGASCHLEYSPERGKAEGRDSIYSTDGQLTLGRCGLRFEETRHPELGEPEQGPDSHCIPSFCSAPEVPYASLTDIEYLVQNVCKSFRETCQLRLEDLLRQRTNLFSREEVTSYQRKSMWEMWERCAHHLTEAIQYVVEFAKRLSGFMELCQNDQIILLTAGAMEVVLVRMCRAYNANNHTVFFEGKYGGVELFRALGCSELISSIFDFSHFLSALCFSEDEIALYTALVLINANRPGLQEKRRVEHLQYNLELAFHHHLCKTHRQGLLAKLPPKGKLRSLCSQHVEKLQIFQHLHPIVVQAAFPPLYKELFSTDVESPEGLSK
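In this cell-based reporter format, copper sulfate (700 uM final) drives Gal4–ROR gamma fusion expression from a metallothionein promoter in Drosophila Schneider cells; compounds preincubated 1 hr, reporter read after 20 hr at ambient temperature.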
TDP1 cell CPT: DT40-hTDP1 cell growth loss with CPT; chicken DT40 Tdp1-/-;hTDP1 cells + 20 nM CPT, ATP luminescence, 48 h; Potency, µM (top dose mostly 46.2 µM), inactives show at the top dose activity change, negative = growth inhibition, usual class: inhibitors; hit rate 12% among 420,000; AID 686979; also: potency is read from the fitted curve at half-maximal effect; nearly all actives have a fitted effect of over 55% in size
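Chicken DT40 Tdp1-/- cells complemented with human TDP1, 400 cells/well, exposed to compounds plus 20 nM camptothecin for at least 48 h at 37 C; viability read as ATP content by CellTiter-Glo luminescence.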
VP16 counter: counter-screen for ROR gamma inhibitors: Gal4-VP16 reporter; Potency, µM (doses to about 53.6 µM), without a hit: at the highest dose activity, negative = inhibition, actives largely listed as inhibitors; Drosophila S2 Gal4-VP16 UAS-luciferase, luminescence, 20 h; AID 2546; hit rate 3.5% among 310,000;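 also: Gal4-VP16 expression switched on by copper sulfate through the metallothionein promoter; potency is read from the fitted curve at half-maximal effect; nearly all actives have a fitted effect of over 50% in size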
TDP1 cell noCPT: qHTS for Inhibitors of human tyrosyl-DNA phosphodiesterase 1 (TDP1): qHTS in cells in absence of CPT. DT40 Tdp1-/- hTDP1 cells, no CPT, ATP luminescence, 48 h. Potency, µM (highest dose often 46.2 µM), for the others: at the highest dose activity change, negative = growth inhibition, actives largely listed as inhibitors. hit rate 15% among 420,000. AID 686978, 2013; also: potency is read from the fitted curve at half-maximal effect; nearly all actives have a fitted effect of over 55% in size
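A cellular qHTS used chicken DT40 cells lacking endogenous Tdp1 but carrying stably transfected human TDP1. Compounds were applied without camptothecin, and cell growth kinetics were judged by ATP-dependent luminescence after ≥48 hr.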
Starred values were filed as active, the others as inactive; ? = inconclusive; . = not tested or not shown. Sampled rows, rich in hits. Any-hit rate of the full collection: about 18%. Unless noted, calls follow the shape of the dose curve; as a rule, active = well fitted curve in the direction sought with a large enough effect; inconclusive = small, poorly fitted or top-dose-only effect, or another doubt; inactive = no such curve, though single readings can be large; an effect the other way counts as inactive or inconclusive. Unless noted, % is scaled to controls: 0 for no effect and ±100 for the full control effect.

SMILES | IL1B secr inh | LDHA inh | RORg inh | TDP1 cell CPT | VP16 counter | TDP1 cell noCPT
COCOCCn1cc(CN2CCS(=O)(=O)N(Cc3ccc(-c4ccc(C)cc4)cc3)C(CC(C)C)C2=O)nn1 (stereo not drawn) | -21 | 3 | . | -64% | . | ?
O=C(CSCc1ccccc1)N1CCN(c2ccc(F)cc2)CC1 | ? | 1 | ? | 13µM* | -12% | ?
CN(CC(=O)Nc1cccc(F)c1)C(=O)c1cc2ccccc2cc1O | . | 12 | . | . | . | .
CS(=O)(=O)c1ccc(Nc2nc(C(N)Cc3ccccc3)cs2)cc1 (stereo not drawn) | 0 | -14 | . | ? | . | 21µM*
COc1cc(OC)cc(C2=Cc3ccccc3C(CC(C)=O)N2c2ccc(-c3cncnc3)cc2)c1 (stereo not drawn) | 0 | 9 | . | 18µM* | . | 16µM*
CCc1ccc(NS(=O)(=O)c2ccc3c(c2)C(C)(C)C(=O)N3)cc1 | . | -1 | . | . | . | .
CC(Nc1cccc([N+](=O)[O-])c1)C(=O)Nc1ccc(S(=O)(=O)N2CCCC2)cc1 (stereo not drawn) | ? | 0 | . | 15µM* | . | 15µM*
CCc1ccc(C(=O)CC2(O)C(=O)Nc3ccc(F)cc32)cc1 (stereo not drawn) | . | -2 | . | . | . | .
COc1ccc(/C=C/C(=O)NCc2cccnc2)cc1 | 21 | -2 | 21% | -1% | 0% | -12%
CC1CN(C(=O)c2cc(-c3ccc(Cl)s3)nc3ccccc23)CC(C)O1 (stereo not drawn) | -53* | -5 | . | ? | . | 16µM*
c1ccc(N2CCN(c3ccccc3)C2c2ccncc2)cc1 | -69* | 2 | ? | -27% | -30% | -24%
CC(Oc1cc(Cl)ccc1Cl)c1nc(-c2cccnc2)no1 (stereo not drawn) | . | 8 | . | . | . | .
Nc1nccnc1C(=O)NCC(=O)OCc1ccccc1 | . | 2 | . | . | . | .
O=C(Nc1ccc(N2CCCC2)cc1)c1ccc2ccccc2c1 | -5 | -7 | -6% | 1% | -2% | -17%
COc1cc2c(C(=O)N(C)c3cc(Cl)ccc3OC)cn(CC(C)C)c(=O)c2cc1OC | . | 6 | . | 9.2µM* | . | 8.2µM*
Cn1ccsc1=NC(=O)c1ccccc1F | 7 | -3 | ? | 17% | 14% | 14%
Cc1ccc(NC(=S)NNC(=O)CCn2cc(C)cn2)cc1 | 21 | -5 | 0.28µM* | -1% | 1.4µM* | -10%
CCc1nc2c(OCc3cc(Cl)cc(Cl)c3)cccn2c1N(C)C(=O)c1cccc(OC)c1 | -56* | 0 | . | ? | . | ?
Cc1oc(-c2cccc(Cl)c2)nc1CS(=O)(=O)CC(=O)NC(C)c1ccccc1 (stereo not drawn) | . | -1 | . | . | . | .
CCOc1ccc(S(=O)(=O)N2CCN(CC)CC2)cc1NC(=O)c1ccccc1F | -23 | -9 | -4% | -5% | 12% | ?
CN1c2ccccc2-c2nc(SCC(=O)Nc3ccccc3)ncc2S1(=O)=O | . | -14 | . | ? | . | 18µM*
Cc1ccc(C(=O)OCC(=O)c2c[nH]c3ccccc23)cc1NC(=O)c1ccco1 | ? | -1 | 26% | ? | 1% | 21µM*
Fc1ccccc1NC(=S)N(Cc1ccccc1)Cc1ccccc1 | . | 2 | . | . | . | .
O=C1CCCC2=C1C(c1cccc(F)c1)C1=C(CCCC1=O)O2 | . | 10 | . | . | . | .
OC(CNCc1ccccc1)c1ccccc1 (stereo not drawn) | 9 | -6 | -14% | -17% | -6% | -17%
Cc1ccc(C(=O)NC2CCCC2)cc1S(=O)(=O)N1CCCCC1 | 27 | -2 | 42% | -22% | 3% | 11%

Compound activity as filed in PubChem BioAssay.
